PubChem BioAssay (NCI)
About 83,000 compounds went through this panel and 20% of them were active in at least one assay; those are over-represented in the sample as a whole.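 Interpretation: 100, growth as untreated; towards 0, rising growth inhibition; 0, no net growth; 0 to -100, cell death. Compounds scoring below 10 were considered active.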 Values without a mark were called inactive. Activity calls are given as the source filed them.

Test system: SK-MEL-2 melanoma
Experiment: NCI-60 one-dose screen, 48 h (100 = growth as untreated, 0 = no growth, -100 = all killed)
Conditions: 10 µM unless noted

Compared with `O=C(Nc1ccc(Cl)cc1)Nc1ccc(Cl)c(Cl)c1`, `Clc1ccc(C2CC(c3cccc(Nc4ccncc4)c3)=NN2c2ccc(Cl)cc2)cc1` (stereo not given) is higher in growth: 13.3% for the first, 85.8% for the second.

Going from `CC(C)Cc1ccc(C(C)C(=O)NCc2ccc(Cn3c(=O)sn(-c4ccc(Cl)cc4)c3=O)cc2)cc1` (stereo not given) to `COc1ccc(C2CC(c3cccc(Nc4ccncc4)c3)=NN2c2ccc(Cl)cc2)cc1` (stereo not given), the growth falls from 107% to 80.4%.

Compared with `COc1ccc(/C=N/NC(=O)c2cccc3cc[nH]c23)cc1O`, `COc1ccc(-c2ncc(-c3ccccc3)[nH]2)cc1OC` is higher in growth: 52.3% for the first, 118% for the second.

Compared with `COc1cc(NCC(O)CN(CC(C)C)C2CCCC2)c2ncccc2c1` (stereo not given), `COc1cccc(CCC(=O)c2cc3c(N)c(C(=O)Nc4ccccc4)sc3nc2C)c1` is lower in growth: 98.3% for the first, 42.3% for the second.

First: COc1ccccc1Nc1cc(O)c2c(=O)cc(-c3ccccc3)oc2c1
Second: O=C(Nc1ccccc1)Oc1ccccc1-c1ccccc1
The growth of the first is lower: 13.7% for the first, 93.2% for the second.

First: C[C@@H]1CN(Cc2ccc(/C=C/c3n[nH]c4ccc5nc(-c6cn[nH]c6C(F)(F)F)c6c(c5c34)CCCC6)cc2)C[C@H](C)O1
Second: CCOC(=O)c1ccc(Nc2ccnc(SCC(=O)c3ccc(C#N)cc3)n2)cc1
The growth of the first is lower: 57.6% for the first, 71.1% for the second.

Going from `CCCCCCCCCCCCCCCCCCOc1ccccc1N` to `Clc1ccc(N2N=C(c3cccc(Nc4ccncc4)c3)CC2c2ccc(Br)cc2)cc1` (stereo not given), the growth rises from 86.3% to 94.7%.

`CN1CCN(CCCNc2nccc(-c3c(-c4ccc(F)c(O)c4)nc4sccn34)n2)S1(=O)=O` was tested, and the growth was -1.07% (active).
